# D1 mod: allosterically modulates the human D1 dopamine receptor. HEK293 D1, CRE-luciferase, dopamine EC30 potentiation; actives deviate in either direction. B-score at 10 µM. 58,000 tested, 5.9% active;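 active means luminescence count or its row- and column-corrected plate score outside the 99.7% band of the plate's sample wells, on either side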
# CYP2C19 inh: human CYP2C19 inhibition; 96,000 tested, 21% active; inhibition, % at 5 µM; CYP2C19 Supersomes, luciferin-H EGE luminescence, 30 min; AID 778; P33261;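 active means CYP2C19 inhibition above a set limit at 5 µM in the primary screen, cut at about 50% in these data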;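 further: plate controls were negative control wells for no effect and 2.5 mM tranylcypromine positive control for full effect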
# Target sequence (P33261 whole entry, looked up): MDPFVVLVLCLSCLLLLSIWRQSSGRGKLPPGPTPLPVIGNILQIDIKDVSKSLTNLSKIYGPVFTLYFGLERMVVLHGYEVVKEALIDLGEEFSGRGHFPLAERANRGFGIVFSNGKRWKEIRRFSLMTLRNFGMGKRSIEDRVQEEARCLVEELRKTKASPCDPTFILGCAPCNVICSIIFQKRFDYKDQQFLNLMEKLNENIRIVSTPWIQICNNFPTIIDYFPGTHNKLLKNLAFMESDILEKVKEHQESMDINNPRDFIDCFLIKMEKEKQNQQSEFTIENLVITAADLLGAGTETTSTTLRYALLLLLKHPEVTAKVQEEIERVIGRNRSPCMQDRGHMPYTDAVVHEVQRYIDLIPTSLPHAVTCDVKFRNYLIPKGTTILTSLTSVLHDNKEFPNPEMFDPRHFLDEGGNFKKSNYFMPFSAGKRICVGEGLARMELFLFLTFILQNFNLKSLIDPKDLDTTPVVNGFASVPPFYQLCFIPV
# DAT uptake mod: changed human dopamine transporter uptake under cocaine IC80; 110,000 tested, 1.3% active; B-score at 10 µM; Q01959; LLC-PK1 hDAT cells, [14C]-dopamine uptake with cocaine IC80; actives deviate in either direction;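 active means Z score or B-score, a plate-position-corrected score, falls beyond the plate's 99.7% confidence bounds, in either direction; inactive means both scores lie inside the 99.7% bounds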;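 further: scored against the spread of the other compound wells on the same plate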
# CYP2C9 act: activators of human CYP2C9 | recombinant CYP2C9, luciferin-H conversion, luminescence; active compounds read high; factor 1 = untreated enzyme, 0 = blocked | 96,000 tested, 1.4% active | AID 1024 | activation factor at 5 µM;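 active means activation factor of 2 or more for CYP2C9 at a 5 µM dose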;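 further: 0 = sulfaphenazole-blocked wells and 1 = vehicle-only wells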
# CYP2C9 inhib: human CYP2C9 inhibition. P11712. CYP2C9 Supersomes, luciferin-H conversion, luminescence. inhibition, % at 5 µM. 96,000 tested, 20% active. AID 777;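 active means blocking of liver enzyme CYP2C9 beyond about 50% at 5 µM, limit read from the data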
# CYP2C19 act: activators of human cytochrome P450 2C19; recombinant CYP2C19, luciferin-H EGE luminescence; active compounds read high; 0 = fully inhibited enzyme, 1 = untreated enzyme; activation factor at 5 µM; 96,000 tested, under 10 active;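 active means activation factor of at least 2 at 5 µM in the primary screen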;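 further: 0 = wells with 2.5 mM tranylcypromine and 1 = vehicle-only wells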
# * hit, by the source's call; . = no result given. Only some compounds are listed: those with a hit (about 28% of all), similar ones and a draw of the others.
SMILES,D1 mod,CYP2C19 inh,DAT uptake mod,CYP2C9 act,CYP2C9 inhib,CYP2C19 act
COc1cccc(CSc2nnc(-c3ccco3)n2C)c1,-0.0412,95.0*,0.147,0.8,16.6,0.1
O=C(c1ccc(Cl)c(S(=O)(=O)N2CCOCC2)c1)N1CCN(Cc2ccccc2)CC1,.,.,0.853,.,.,.
CCCOc1ccc(NC(=O)CC2C(=O)N(CC)C(=S)N2Cc2cccs2)cc1 (stereo not drawn),.,82.1*,1.23,0.5,51.7*,0.2
Cc1ccc(CNC(=O)C2(NC(=O)Nc3ccc(C)cc3)CCCCC2)cc1,.,45.9,0.0249,0.5,53.8*,0.5
CC(Cc1cccs1)NC(=O)Nc1ccccc1 (stereo not drawn),-0.0337,89.3*,-1.13,0.4,57.1*,0.1
N#CCCn1c(SCC(=O)c2c[nH]c3ccccc23)nc2ccccc21,.,70.4*,0.221,0.6,44.1,0.3
CCn1nc(C(=O)OCC(=O)c2c[nH]c3ccccc23)c2ccccc2c1=O,-3.19*,32.4,-0.109,0.3,71.9*,0.7
Cc1nn(-c2ccccc2)c2sc(C(=O)C(C#N)c3ccccn3)cc12 (stereo not drawn),-0.0198,8.7,.,0.6,36.9,0.9
CCS(=O)(=O)c1nc(NC(C)=O)n[nH]1,-0.719,-8.2,-0.137,1.1,-9.4,1.1
CCCCN(CC)S(=O)(=O)c1ccc(C(=O)Nc2nnc(-c3cccs3)o2)cc1,-0.61,31.9,-0.25,0.6,42.4,0.7
CCc1ccc(NC(=O)CSc2nnc(Cc3cccn3C)n2-c2ccc(F)cc2)cc1,1.18,21.9,0.0313,0.2,75.8*,0.8
COC(=O)C1=C(C)N(CCc2ccc(OC)cc2)C(=O)C1,0.226,78.2*,-0.0189,0.9,14.5,0.2
O=C(NCc1cccs1)C1CC(=O)N(c2ccccc2)C1 (stereo not drawn),-0.751,22.1,0.323,1.1,-14.1,0.8
COC(=O)C1=C(C(=O)OC)C2(OC1c1cccc(F)c1)C(=O)c1ccccc1C2=O (stereo not drawn),.,20.4,0.0452,0.7,28.7,0.8
CCCC(C)C(=O)Nc1nnc(C)s1 (stereo not drawn),-0.55,-1.0,-0.314,1.2,-17.8,1
COc1ccc(C(C)(C)C)cc1NC(=O)c1ccoc1C,0.385,62.3*,0.415,0.6,38.8,0.4
CCCCS(=O)CC(O)COCC (stereo not drawn),.,-13.9,-0.354,1.1,-5.9,1.1
CCOC(=O)c1sc(N)c(C#N)c1CSc1nc2ccc(OCC)cc2[nH]1,1.21,93.0*,1.23,0,97.3*,0.1
CCOc1ccc(NC(=O)CN(c2cccc(C(F)(F)F)c2)S(C)(=O)=O)cc1,.,84.7*,-0.153,0.3,72.1*,0.2
CCCCN(CCCC)S(=O)(=O)c1ccc(N2CCCC2=O)c([N+](=O)[O-])c1,.,.,-0.0635,.,.,.
Cc1nnc2ccc(N3CCN(C(=O)c4ccccc4)CC3)nn12,-0.427,17.3,1.02,1.2,-17.2,0.8
CC(C)(C)c1ccc(-c2nc(C#N)c(NCc3ccncc3)o2)cc1,2.68,24.8,0.488,0.3,67.2*,0.8
O=C(Cn1cnc2c(cnn2-c2ccc(Cl)cc2)c1=O)NCC1CCCO1 (stereo not drawn),.,0.1,-0.358,0.9,7.7,1
CCN=C1SC(C(=O)Nc2ccc(Cl)c(Cl)c2)CC(=O)N1CC (stereo not drawn),.,42.2,-1.2,0.8,16.4,0.6
CCc1nnc(NC(=O)CSc2nnc(Cc3ccccc3)o2)s1,-0.0832,30.6,-0.67,0.7,29.7,0.7
SMILES,D1 mod,CYP2C19 inh,DAT uptake mod,CYP2C9 act,CYP2C9 inhib,CYP2C19 act
Cc1ccc(S(=O)(=O)N(C)c2ccccc2)cc1,.,94.4*,-0.249,1.6,-64.7,0.1
CCCCc1cc(=O)oc2cc(OCc3nn[nH]n3)c(Cl)cc12,0.244,43.8,0.762,0.2,80.3*,0.6
Cc1cccc(C)c1NC(=O)CSc1nnc(-c2ccoc2C)n1CCc1ccccc1,-0.15,69.9*,1.43,0.3,68.3*,0.3
Cc1cccc(N=c2oc3cc(O)ccc3cc2C(N)=O)c1,-1.03,17.6,2.19,0.3,69.2*,0.8
CCc1ccc(N(C(=O)Cc2cccs2)C(C(=O)NC2CCCCC2)c2cn(C)nc2C)cc1 (stereo not drawn),.,73.3*,0.0508,0.6,39.5,0.3
Cc1ccc(NC(=O)Cc2nnc(SCC(=O)c3ccc(Br)cc3)n2C)cc1,.,0.8,-0.328,1.1,-7.0,1
